Screens deposited in PubChem by Fisher Drug Discovery Resource Center.
Rows were chosen to be rich in hits. Some 0.28% of all compounds tested hit in one or more screens of this group.
mcGAS lum – inhibitors of mouse cGAS. Q8C6L5. inhibition, % at 12.5 µM. 160,000 compounds, 0.15% hits. recombinant cGAS, Kinase-Glo ATP depletion luminescence;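 also: 0% = negative control wells and 100% = reference inhibitor with no enzyme activity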
hcGAS inh – inhibitors of human cGAS; Q8N884; inhibition, % at 12.5 µM; recombinant h-cGAS, ATP depletion, Kinase-Glo luminescence; AID 1259398; 290,000 compounds, 0.081% hits;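 also: 0% = vehicle reaction and 100% = reaction without DNA for no activity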
Target sequence (Q8N884 whole entry, looked up): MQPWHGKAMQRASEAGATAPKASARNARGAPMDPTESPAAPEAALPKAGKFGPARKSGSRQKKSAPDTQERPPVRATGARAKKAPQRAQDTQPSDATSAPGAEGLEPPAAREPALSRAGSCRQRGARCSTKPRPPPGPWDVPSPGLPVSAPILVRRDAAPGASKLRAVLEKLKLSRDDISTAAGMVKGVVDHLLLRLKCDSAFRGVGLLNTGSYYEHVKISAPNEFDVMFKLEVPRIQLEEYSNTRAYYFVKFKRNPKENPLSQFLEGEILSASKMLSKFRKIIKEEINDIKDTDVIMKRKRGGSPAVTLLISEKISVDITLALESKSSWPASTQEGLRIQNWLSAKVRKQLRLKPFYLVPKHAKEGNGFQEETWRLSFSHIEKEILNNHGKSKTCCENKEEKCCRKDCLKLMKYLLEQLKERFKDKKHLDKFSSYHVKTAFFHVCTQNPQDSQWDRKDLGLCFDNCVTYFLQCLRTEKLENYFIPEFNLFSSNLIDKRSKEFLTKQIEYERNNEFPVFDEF
NPYLR7 ag – activates Aedes aegypti NPYLR7 receptor; HEK293T NPYLR7/Galpha15, GCaMP6s calcium fluorescence; activation, % at 10 µM; 270,000 compounds, 0.15% hits; AID 1259423; in the data active = activation above about 40%;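 also: 0% = vehicle and 100% = reference agonist at the receptor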
* hit, by the source's call. Rule as the data show it, unless noted: active = inhibition above about 40%; inactive = the rest.

Results for CCOC(=O)c1cc(-c2ccc(F)cc2)n(C2CCN(S(=O)(=O)c3ccc(OC(F)(F)F)cc3)CC2)n1 ?
mcGAS lum: -6; hcGAS inh: -2; NPYLR7 ag: 16

What do the screens show for `Nc1nc(Nc2ccccc2)nc2c1ncn2[C@@H]1O[C@H](CO)[C@H](O)C1O` (some centres undefined)?
mcGAS lum: -6; hcGAS inh: 0; NPYLR7 ag: 0

How did CN(C)CCN(CC1CCCCC1)S(C)(=O)=O do in these assays?
mcGAS lum: -11; hcGAS inh: -6; NPYLR7 ag: 8

What do the screens show for `Cc1cc(O)c(CN2CCN(CCO)CC2)c2c1C(=O)/C(=C/c1cccs1)O2`?
mcGAS lum: -7; hcGAS inh: -4; NPYLR7 ag: 28

What do the screens show for `O=C1NC(=O)C(=Cc2cccc(Cl)c2Cl)S1`?
hcGAS inh: -3; NPYLR7 ag: 9

What do the screens show for `CCN(CC)C(=O)Oc1ccc2c(ccn2Cc2cc(F)ccc2C)c1-c1ccc(C#N)cc1`?
mcGAS lum: 0; hcGAS inh: 3; NPYLR7 ag: 5

What do the screens show for `C#CCNC(=O)Cc1ccc(NS(=O)(=O)c2cc(Cl)cc(Cl)c2)cc1`?
hcGAS inh: -5; NPYLR7 ag: 5

Results for Cn1cnc2c1c(=O)n(CCCSc1nnnn1Cc1cccs1)c(=O)n2C ?
hcGAS inh: 0; NPYLR7 ag: 2

How did O=C(C=Cc1ccco1)NCc1ccccc1CS(=O)(=O)N1CCOCC1 do in these assays?
mcGAS lum: -9; hcGAS inh: -4; NPYLR7 ag: 8

What do the screens show for `O=C(CCl)Nc1cc([N+](=O)[O-])ccc1Nc1ccc(F)cc1`?
mcGAS lum: 57*; hcGAS inh: -2; NPYLR7 ag: -6

What do the screens show for `Cc1oc(-c2ccccc2NS(=O)(=O)c2cccc(F)c2)nc1CNC(=O)CC(C)C`?
hcGAS inh: -5; NPYLR7 ag: 5

Results for COc1ccc(C2c3cc(OC)c(OC)cc3CCN2C(=O)c2ccccc2OC)cc1OC (centres undefined) ?
mcGAS lum: -6; hcGAS inh: -6; NPYLR7 ag: 14

How did CCOc1cc(C=O)c(O)c(C=O)c1 do in these assays?
hcGAS inh: 15; NPYLR7 ag: 827*

Results for CCCCN1CCC(CCC(=O)c2cc(Cl)c(N)cc2OC)CC1 ?
hcGAS inh: -3; NPYLR7 ag: 13

Results for O=C(O)CCN1C(=O)/C(=C/c2ccc(O)cc2)SC1=S ?
mcGAS lum: 0; hcGAS inh: -4; NPYLR7 ag: 92*

Results for O=C(OC[C@H]1O[C@H](OC(=O)c2cc(O)c(O)c(OC(=O)c3cc(O)c(O)c(O)c3)c2)[C@H](OC(=O)c2cc(O)c(O)c(OC(=O)c3cc(O)c(O)c(O)c3)c2)[C@@H](OC(=O)c2cc(O)c(O)c(OC(=O)c3cc(O)c(O)c(O)c3)c2)[C@@H]1OC(=O)c1cc(O)c(O)c(OC(=O)c2cc(O)c(O)c(O)c2)c1)c1cc(O)c(O)c(OC(=O)c2cc(O)c(O)c(O)c2)c1 ?
hcGAS inh: 51*; NPYLR7 ag: -13

How did CCc1cc(=O)n(CC(=O)Nc2ccccc2)c(-n2nc(C)cc2C)n1 do in these assays?
mcGAS lum: 16; hcGAS inh: -10; NPYLR7 ag: -1

Results for CSCCC(C(=O)O)N1C(=O)/C(=C/c2ccc(C)cc2)SC1=S (centres undefined) ?
mcGAS lum: 29; hcGAS inh: -1; NPYLR7 ag: -5

Results for CCn1nccc1NC(=O)c1ccc(C(F)(F)F)cc1 ?
mcGAS lum: -7; hcGAS inh: -7; NPYLR7 ag: 1

How did O=C1CCCC2Nc3ncnc(Cl)c3OC12 (centres undefined) do in these assays?
hcGAS inh: 6; NPYLR7 ag: 77*

How did COc1cccc(CN2COc3ccc4c(c3C2)O/C(=C\c2ccncc2)C4=O)c1 do in these assays?
mcGAS lum: 11; hcGAS inh: 5; NPYLR7 ag: 66*

How did COc1ccc(C=C(C#N)c2nc(-c3ccc(F)cc3)cs2)cc1O do in these assays?
mcGAS lum: -4; hcGAS inh: -6; NPYLR7 ag: 14

How did COc1cccc(CNC2CC2)c1OCc1nc(CO)cs1 do in these assays?
hcGAS inh: -2; NPYLR7 ag: 46*
